According to PubChem BioAssay (NCI):
The panel holds about 83,000 compounds, 20% with a hit somewhere; the sample as a whole holds those more often.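 Note: values are percent growth. 100 is the growth of untreated cells, values between 100 and 0 indicate rising inhibition; between -100 and 0 indicates cell death.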 Unmarked numbers belong to inactive results. The source made the active and inactive calls. The calls were made as follows: active = growth percent below 10; inactive = the rest.

system: MDA-MB-468 breast; test: NCI-60 one-dose screen, 48 h (100 = growth as untreated, 0 = no growth, -100 = all killed); conditions: 10 µM unless noted

SMILES	growth
C/C(=N/O)c1ccc(F)cc1	75%
O=C(NNc1nc2cc(F)cc(F)c2n2cccc12)c1cnccn1	-10.9% (active)
CCCC(=O)Oc1ccc(/C(=C(\C)c2ccccc2)c2ccc(OCCN(CC)CC)cc2)cc1	62.4%
O=C(CSc1nnnn1-c1ccccc1)Nc1ccc(Oc2ccccc2)cc1	115%
CSc1nc2nc3c(nc2c(=O)n1C)C(=O)c1ccccc1C3=O	-58.4% (active)
Cc1ccc(S(=O)(=O)C2=C3C(=C(c4ccccc4)c4ccccc43)CN(S(=O)(=O)c3ccc(C)cc3)C2)cc1	51%
CCOc1cccc(-c2nc3sccn3c2-c2ccnc(S(C)(=O)=O)n2)c1	-0.693% (active)
OCCNc1ccccc1	99.4%
COC(=O)/C=C1/SC(N2N=C(c3cccs3)CC2c2ccc(F)cc2)=NC1=O (stereo not given)	36.7%
COc1cc2nc(-c3ccc(Cl)cc3)cc(OCCCNCC3CCCO3)c2cc1OC (stereo not given)	46.2%
CCCOC(=O)c1ccc([N+](=O)[O-])o1	113%
CCc1c2c(nc3ccc(OC(=O)N4CCC(N5CCCCC5)CC4)cc13)-c1cc3c(c(=O)n1C2)COC(=O)[C@]3(O)CC	-31.2% (active)
COc1cc(C(=O)N(C(C)C)C2CCCCC2)cc(OC)c1OC	89.8%
COc1cc(C2CC(C3C(=O)N(C)C(=O)N(C)C3=O)=NN2C=O)cc(OC)c1OC (stereo not given)	103%
CNc1ncc2cc(-c3ccc(-c4ncccc4F)cc3Cl)c(=O)n(CC3OCC(N)CO3)c2n1 (stereo not given)	34.5%
C=C(C)[C@@H]1CC[C@]2(C(=O)O)CC[C@]3(C)[C@H](CC[C@@H]4[C@@]5(C)C[C@@H](CC#Cc6ccccc6C)C(=O)C(C)(C)[C@@H]5CC[C@]43C)[C@@H]12	17.2%
O=S(=O)(NCCNc1nccc(-c2c(-c3ccc(F)c(O)c3)nc3sccn23)n1)c1ccc(F)cc1	29.3%
CCOc1nc(-c2ccccc2)cc2c(O)c(C(=O)NN)[nH]c(=O)c12	110%
Nc1nc(=S)c2ncn(C3OC(COP(=O)(O)O)C(O)C3O)c2[nH]1 (stereo not given)	4.34% (active)
Cc1ccccc1C(=O)NN	121%

SMILES	growth
CC1(C)CC[C@]2(C(=O)NCC#CCN3CCOCC3)CC[C@]3(C)C(=CC[C@@H]4[C@@]5(C)Cc6c([nH]c7ccccc67)C(C)(C)[C@@H]5CC[C@]43C)[C@@H]2C1	90.8%
CCCCCCCCCCCCCCCCC(=O)O.CCCCCCCCCCCCCCCCCC(=O)O.CCCCCCCCCCCCCCCCCC(=O)O.CCCCCCCCCCCCCCCCCC(=O)O.CCCCCCCCCCCCCCCCCC(=O)O.CO[CH-]OC12COC1CC(O)C1(C)C(O)C(OC(C)O)C3=C(C)C(OC(=O)C(O)C([NH-])c4ccccc4)CC(O)(C(OC(=O)c4ccccc4)C21)C3(C)C.[Cu+].[Zn].[Zn].[Zn].[Zn].[Zn] (stereo not given)	-13.3% (active)
Cc1ccc2c(n1)C(=O)c1[nH]c3ccccc3c1C2=O	-15.8% (active)
CCOC(=O)CN1/C(=N/c2sc3c(c2C(=O)OCC)CCN(C(=O)OCC)C3)SC(=O)/C1=C\C(=O)OC	79.6%
CCCCCCCC/C=C\CCCCCCCCOc1ccc(CC(=O)NCC[N+](C)(C)C)cc1	60.1%
CCCCCCCCCCCCCCCCC(C(=O)O)C(O)(CC(=O)O)C(=O)O (stereo not given)	102%
CCCCCOC(=O)c1cccc(NC(=O)CN(CC)CC)c1	106%
Cc1ccc2c(n1)C(=O)C(Cl)=C(Nc1ccc(C)c(C)c1)C2=O	-25.3% (active)
O=C(NC(=S)Nc1ccc(Cl)cc1)c1ccccc1	-37% (active)
Clc1ccc(C2CC(c3cccc(Nc4ccncc4)c3)=NN2c2ccccc2)cc1 (stereo not given)	61.6%
CC(C)(C)[Si](C)(C)OC1[C@@H](CNC(=O)NC(=O)NC(N)=O)O[C@@H](n2cnc3c(NC(=O)Nc4ccccc4)ncnc32)[C@H]1O[Si](C)(C)C(C)(C)C (stereo not given in full)	99.1%
OC(CSc1ccccc1)CN1CCN(c2cccc(Cl)c2)CC1 (stereo not given)	96.8%
Cc1ccc(Cc2cnc(NC(=O)c3cc(Br)cs3)s2)cc1	30%
COc1ccc(-n2c(/C=C3\C(=O)Nc4ccccc43)ccc2CO)cc1	96.4%
Cc1ccc(NC(=O)c2sc3nc(C)c(C(=O)c4ccccc4)cc3c2N)cc1	79%
CC(C)(C)NC/C(=C\c1ccccc1)C(=O)c1ccccc1	-50.5% (active)
CC/C(=C(/c1ccc(OCCN(C)C)cc1)c1ccc(OC(=O)CCCCCCCCC(=O)c2c(C)[nH]c(/C=C3\N=C(c4ccc[nH]4)C=C3OC)c2C)cc1)c1ccccc1	53.4%
COCCOCCOCc1n(Cc2ccc3ccccc3n2)c2ccccc2[n+]1Cc1ccc2ccccc2n1	-17.4% (active)
O=C(N/N=C/C=C/c1ccc([N+](=O)[O-])o1)c1cc2ccccc2cc1O	-65% (active)
Cc1cc(N2CCOCC2)nc(N2CCOCC2)n1	94.6%
